# Measured values: PubChem BioAssay (NCATS)
# Unmarked numbers belong to inactive results. Results filed as inconclusive are left out. Active and inactive are the calls of the source. Unless noted, the call rests on the fitted dose curve; in most records, active means well fitted inhibition curve with a large enough effect; inconclusive means small, poorly fitted or top-dose-only effect; inactive means flat fitted curve, though single readings scatter.
# Target: Peptidyl-prolyl cis-trans isomerase NIMA-interacting 1 (Homo sapiens) (UniProt Q13526)
# Test: qHTS Validation Assay to Find Inhibitors of Pin1 (AID 504536; active means well fitted inhibition curve with a large enough effect in the polarisation, with a control signal flat, not every such curve was filed as active; the % refers to the polarisation;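 on activity, negative = inhibition: 0% = full Pin1 enzyme wells and -100% = no-enzyme wells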)
# Settings: Pin1 fluorescence polarization peptide binding assay; series mostly up to 57.5 µM; activity, negative = inhibition: at the top concentration
# How it was run: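 Fluorescence polarization competition: compounds (titration) displace HiFluor-488-labeled Pin1-1b peptide from Pin1 (0.3 uM final) in pH 7.5 HEPES buffer with DTT, 10 min at room temperature; %Activity normalized to no-enzyme wells, curves fitted.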
# Potency means the concentration at half of the fitted maximal effect.
# Peptidyl-prolyl cis-trans isomerase NIMA-interacting 1 (Homo sapiens), sequence (Q13526 whole entry, looked up): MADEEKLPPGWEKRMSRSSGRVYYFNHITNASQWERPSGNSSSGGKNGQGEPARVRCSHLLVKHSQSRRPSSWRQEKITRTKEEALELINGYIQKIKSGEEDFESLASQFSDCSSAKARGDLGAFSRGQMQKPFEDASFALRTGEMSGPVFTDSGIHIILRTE
Structure (SMILES),Potency,"activity, negative = inhibition"
CCCN1CCC[C@@H]2Cc3[nH]ncc3C[C@H]21,inactive,–
Cc1cc2c(C(C)C)c(O)c(O)c(C=O)c2c(O)c1-c1c(C)cc2c(C(C)C)c(O)c(O)c(C=O)c2c1O,9.53 µM (active),–
COc1ccc(C(CN(C)C)C2(O)CCCCC2)cc1 (centres undefined),–,6.64%

# Target: Phosphoglycerate kinase, glycosomal (Trypanosoma brucei brucei) (UniProt P07378)
# Test: qHTS Validation Assay to Find Inhibitors of Phosphoglycerate Kinase (AID 504547);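 on activity, negative = inhibition: control wells lack PGK and mark full inhibition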
# Settings: enzymatic PGK inhibition, coupled luminescence read-out; series mostly up to 57.5 µM; activity, negative = inhibition: at the top concentration
# How it was run: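 Compounds are pinned into the substrate/PGK mixture, and GAPDH (100nM final) is added to start the reaction by producing 1,3-BPG. After 60 minutes at room temperature, Kinase-Glo Plus is added and luminescence is measured 10 minutes later.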
# Phosphoglycerate kinase, glycosomal (Trypanosoma brucei brucei), sequence (P07378 whole entry, looked up): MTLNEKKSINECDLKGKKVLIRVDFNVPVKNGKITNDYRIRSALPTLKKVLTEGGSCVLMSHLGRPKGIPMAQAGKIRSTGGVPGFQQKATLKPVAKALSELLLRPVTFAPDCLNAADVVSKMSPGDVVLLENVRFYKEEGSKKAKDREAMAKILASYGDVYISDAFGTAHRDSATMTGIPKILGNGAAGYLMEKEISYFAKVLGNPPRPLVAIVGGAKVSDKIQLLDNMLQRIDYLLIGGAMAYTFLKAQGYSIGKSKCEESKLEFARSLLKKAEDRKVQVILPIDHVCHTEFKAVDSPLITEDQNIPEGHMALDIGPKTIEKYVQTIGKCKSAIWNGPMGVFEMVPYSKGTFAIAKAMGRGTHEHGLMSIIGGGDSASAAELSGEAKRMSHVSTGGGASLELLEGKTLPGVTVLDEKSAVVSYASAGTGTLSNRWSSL
Structure (SMILES),Potency,"activity, negative = inhibition"
O=c1c(O)c(-c2ccc(O)c(O)c2)oc2cc(O)cc(O)c12,7.57 µM (active),–
CC[C@@H](CO)NC(=O)[C@@H]1C=C2c3cccc4[nH]cc(c34)C[C@H]2N(C)C1,–,10.5%
Cc1cccc(C)c1NC(=O)CN1CCCC1=O,–,11%
CCCN1CCC[C@@H]2Cc3[nH]ncc3C[C@H]21,inactive,–
CC[C@@H](CO)NC(=O)[C@@H]1C=C2c3cccc4c3c(cn4C)C[C@H]2N(C)C1,–,12.3%
COc1ccc(C(CN(C)C)C2(O)CCCCC2)cc1 (centres undefined),–,12.4%
